IL1B secr inh: qHTS for Inhibitors of Inflammasome Signaling: IL-1-beta AlphaLISA Primary Screen; THP-1 LPS/ATP IL-1B secretion, AlphaLISA, 16 h; active compounds read low; activity change, % at 57.5 µM; actives 4.7% (n = 360,000); in the data active = activity change below about -50%; inconclusive = mostly about -30% to -49%
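THP-1 cells pretreated 1 hr with compounds (up to 57.5 uM final), then stimulated with LPS (250 ng/mL final) plus ATP (1.25 mM final); secreted IL-1B measured by AlphaLISA after 16 hr, decreased signal indicating inhibition.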
TDP1 cell noCPT: qHTS for Inhibitors of human tyrosyl-DNA phosphodiesterase 1 (TDP1): qHTS in cells in absence of CPT. DT40 Tdp1-/- hTDP1 cells, no CPT, ATP luminescence, 48 h. Potency, µM (highest dose often 46.2 µM), without a hit: at the top dose activity change, negative = growth inhibition, actives largely listed as inhibitors. actives 15% (n = 420,000). AID 686978, 2013; note: potency is the fitted concentration of half-maximal effect; nearly all actives have a fitted effect of over 55% in size
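Cells were dispensed at 400 per well, compounds added by pin tool, plates incubated ≥48 hr at 37 °C, then CellTiter-Glo added for 30 min at room temperature before luminescence reading. Line: DT40 Tdp1-/- complemented with hTDP1; camptothecin omitted.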
TDP1 inh: qHTS Assay for Inhibitors of Tyrosyl-DNA Phosphodiesterase (TDP1) | AID 485290, 2010 | Potency, µM (doses to about 130 µM), for the others: top-dose activity change, negative = inhibition, hits mostly inhibitors | actives 0.28% (n = 350,000) | Tyrosyl-DNA phosphodiesterase 1 (Homo sapiens), Q9NUW8 | recombinant TDP1, AlphaScreen DNA substrate cleavage; note: potency is the fitted concentration of half-maximal effect; nearly all actives have a fitted effect of over 40% in size
Target sequence (Q9NUW8 whole entry, looked up): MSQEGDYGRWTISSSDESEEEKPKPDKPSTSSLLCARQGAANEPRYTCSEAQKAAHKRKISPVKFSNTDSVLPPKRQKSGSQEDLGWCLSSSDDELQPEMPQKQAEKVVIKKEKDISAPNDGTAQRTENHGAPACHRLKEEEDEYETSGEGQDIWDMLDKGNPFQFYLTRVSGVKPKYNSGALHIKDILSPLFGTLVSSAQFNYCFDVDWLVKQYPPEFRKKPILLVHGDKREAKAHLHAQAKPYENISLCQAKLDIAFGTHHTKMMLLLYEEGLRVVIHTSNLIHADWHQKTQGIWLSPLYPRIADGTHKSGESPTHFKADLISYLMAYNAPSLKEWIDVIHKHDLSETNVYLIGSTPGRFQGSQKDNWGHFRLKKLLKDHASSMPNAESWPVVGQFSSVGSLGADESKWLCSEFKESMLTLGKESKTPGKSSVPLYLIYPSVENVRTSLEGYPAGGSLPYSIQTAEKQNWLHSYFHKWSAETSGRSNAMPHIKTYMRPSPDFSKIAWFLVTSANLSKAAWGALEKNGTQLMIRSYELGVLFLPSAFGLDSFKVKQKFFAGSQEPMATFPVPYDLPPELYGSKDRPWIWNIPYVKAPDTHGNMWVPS
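Signal: AlphaScreen proximity between streptavidin donor and anti-FITC acceptor beads on intact substrate. Reaction: Tdp1 1 nM, substrate 15 nM final, 5 min RT after 15 min compound preincubation.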
Giardia kill: Small Molecules that selectively kill Giardia lamblia: qHTS | actives 0.15% (n = 340,000) | activity change, % at 7.66 µM, hits read low | Giardia lamblia trophozoite viability; in the data active = activity change below about -80%; inconclusive = between about -30% and that limit;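 note: parasites exposed to compound for two days anaerobically before the ATP read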
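Killing of trophozoites was scored by loss of ATP luminescence after a 48 hrs anaerobic exposure to compounds at 37 deg C, using 100 cells per well.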
ELG1 repair inh: qHTS screen for small molecules that inhibit ELG1-dependent DNA repair in human embryonic kidney (HEK293T) cells expressing luciferase-tagged ELG1; Potency, µM (doses to about 46.1 µM), for inactives: at the top dose activity change, negative = inhibition, hits mostly inhibitors; actives 2.3% (n = 330,000); HEK293T ELG1-luciferase reporter, luminescence, 16 h; DNA damage induced by 5-fluorouridine; AID 504467, 2011; note: potency is the fitted concentration of half-maximal effect; nearly all actives have a fitted effect of over 55% in size
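5-Fluorouridine DNA damage + compound/DMSO, 2,000 cells/well, 16 h, 37 °C/5% CO2. ONE-Glo, 30 min RT, luminescence. Readout = decrease in reporter signal.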
TDP1 cell CPT: qHTS for Inhibitors of human tyrosyl-DNA phosphodiesterase 1 (TDP1): qHTS in cells in presence of CPT. Potency, µM (highest dose often 46.2 µM), for the others: at the top dose activity change, negative = growth inhibition, hits mostly inhibitors. AID 686979, 2013. actives 12% (n = 420,000). chicken DT40 Tdp1-/-;hTDP1 cells + 20 nM CPT, ATP luminescence, 48 h; note: potency is the fitted concentration of half-maximal effect; nearly all actives have a fitted effect of over 55% in size
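Chicken DT40 Tdp1-/- cells stably complemented with human TDP1 were seeded at 400 cells/well in medium containing 20 nM camptothecin, exposed to pin-transferred compounds, and grown at 37 °C for at least 48 hr. Viability was read as ATP luminescence.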
The depositor's hits bear a star; ? = inconclusive; / = no result given; [ ] = another dose, or the depositor's remark. The list is not random: actives were taken first. Their share in the collection is about 19%. Unless noted, calls come from the whole dose curve; as a rule, active = well fitted curve in the direction sought with a large enough effect; inconclusive = small, poorly fitted or top-dose-only effect, or another doubt; inactive = no such curve, though single readings can be large; an effect the other way counts as inactive or inconclusive. % is set by controls: 0 for no effect and ±100 for the full control effect.

SMILES | IL1B secr inh | TDP1 cell noCPT | TDP1 inh | Giardia kill | ELG1 repair inh | TDP1 cell CPT
COc1ccc(C(C(=O)NC(C)(C)C)N(C(=O)CCC(=O)Nc2cc(C)on2)c2cccc(F)c2)cc1 (stereo not given) | -8.8 | ? | / | -22.0 | 1.1% | 0.1%
COc1ccc(NC(=O)CSc2nc3ccccc3nc2Cc2ccc(C)cc2)cc1Cl | / | ? | 2.7% | / | / | 13µM*
COCCNC(=O)CSc1nc(-c2ccc(OC)c(OC)c2)cc(C(F)(F)F)n1 | -13.2 | -15.5% | -1.1% | 1.0 | -8.3% | -0.2%
Cc1ccnc(SCC(=O)N2CCN(C(c3ccccc3)c3ccccc3)CC2)n1 | -8.8 | 16.4µM* | 5.0% | 4.4 | ? | 23.1µM*
N#Cc1c2nc3ccccc3nc2n2cc(NC(=O)c3ccc(F)cc3)ccc12 | -7.1 | 4.61µM* | 2.8% | -2.6 | 6.3% | 4.11µM*
CCC(CC)C(=O)Nc1ccc(S(=O)(=O)N2CCC(c3nc4ccccc4s3)CC2)cc1 | / | -21.0% | 2.9% | / | / | 6.3%
COC(=O)C(NC(=O)CCc1c(C)nc2cc(-c3cccc(F)c3)nn2c1C)C(C)C (stereo not given) | / | 18.4µM* | -1.2% | / | / | ?
COc1cc(CN2C(=O)C(CCc3ccccc3)ON=C2c2cnccn2)cc(OC)c1 (stereo not given) | -28.7 | ? | / | / | / | ?
COc1ccc(CCNC(=O)c2c(O)nc3c(C)cccn3c2=O)cc1OC | / | ? | -2.0% | / | / | 23.1µM*
CCN(C(=O)CSc1nnc(-c2cccc(F)c2)n1N)c1c(N)n(Cc2ccccc2)c(=O)[nH]c1=O | 5.0 | 0.8% | / | -2.7 | / | -9.2%
COCCCNC(=O)c1cc2cc(S(=O)(=O)N3CCCCC3)ccc2n1C | / | ? | -5.4% | / | / | ?
COc1ccc(S(=O)(=O)N(C)C[C@H]2Oc3c(NC(=O)Nc4c(C)noc4C)cccc3C(=O)N([C@H](C)CO)C[C@@H]2C)cc1 | 2.6 | ? | 1.5% | 35.3 | ? | -22.9%
CC(=O)N/C(=C\c1ccccc1)C(=O)OCC(=O)c1c(N)n(CC(C)C)c(=O)n(C)c1=O | 3.5 | -20.2% | / | -3.4 | ? | -5.6%
CCn1c(SCC(=O)N/N=C(\C)c2ccncc2)nnc1-c1ccccc1 | 0.0 | -24.0% | 3.7% | 23.7 | -7.4% | 8.3%
COC/C=C/C1=CC2=CC(=O)C(C)(OC(=O)c3cnc4ccccc4n3)C(=O)C2=CN1Cc1ccc(OC)cc1 (stereo not given) | -60.1* | ? | 8.0%[12.3 µM] | -29.0 | 5.7% | 23.1µM*
CSc1ccc(Cl)c(C(=O)OCC(=O)NCc2ccco2)c1 | 17.1 | -22.1% | -4.2% | 4.8 | 0.3% | -13.2%
C[C@H](NC(=O)c1ccc(C(C)(C)C)cc1)C(=O)N1CCOCC1 | 6.4 | 7.0% | 0.3% | 32.4 | 23.1% | -0.3%
COc1ccc(C(c2c(O)ccc3ccccc23)N2CCOCC2)c(OC)c1 (stereo not given) | 0.0 | 29.1µM* | 2.1% | 5.2 | ? | ?
CCn1c(/C=C2/C(=O)N(C)c3ccccc32)nc2ccccc2c1=O | -16.3 | 16.4µM* | -1.0% | -16.6 | -3.1% | ?
Cc1cn2c(=O)cc(COC(=O)c3ccc(NC(=O)COc4ccc(C)c(C)c4)cc3)nc2s1 | / | -13.1% | -6.2% | / | / | 11.2%
CCN1CC=C2C(C#N)=C(N)C(C#N)(C#N)C(c3cc(Cl)ccc3Cl)C2C1 (stereo not given) | -7.6 | 23.1µM* | 3.1% | -6.7 | -26.6% | 18.4µM*
CN(C)c1ccc(C=c2c3ccccc3n3c2cc(-c2ccccc2)[n+]3C)cc1 | -102.0* | 0.366µM* | / | -17.3 | / | 0.581µM*
CN1CCC(C)(C(=O)Nc2cccc(Oc3ccccc3)c2)C1 (stereo not given) | 6.6 | ? | / | / | / | -28.0%
Cc1nc2ccc(Cl)cc2nc1C | 7.5 | -10.7% | / | -10.2 | ? | 2.6%
CCOc1ccccc1N1CCN(C(=O)Nc2ccc(F)c(Cl)c2)CC1 | -5.4 | 23.1µM* | 5.3% | 16.1 | 0.0% | ?
SMILES | IL1B secr inh | TDP1 cell noCPT | TDP1 inh | Giardia kill | ELG1 repair inh | TDP1 cell CPT
O=C(NCCN1CCOCC1)c1cc(Cl)ccc1Cl | 0.0 | 17.4% | 2.9% | -0.8 | 8.8% | -7.6%
CCC(CO)Oc1cc(NCc2cccc(O)c2)c2ncn(C(C)C)c2c1 (stereo not given) | 36.5 | ? | 2.3% | -14.8 | -27.2% | 23.1µM*
Cc1ccc(NC(=O)CCC(=O)N/N=C/c2cccnc2)cc1 | 11.4 | ? | / | -0.1 | -2.4% | -16.1%
CCOC(=O)CC1C(=O)NCCN1C(=S)NC(=O)c1ccc(C)c(Br)c1 (stereo not given) | -16.0 | 5.17µM* | / | / | / | 5.8µM*
CCN(CC)C(=O)C1CCCN(c2ncnc3onc(C)c23)C1 (stereo not given) | / | ? | -3.2% | / | / | ?
COc1cc(-c2ccc(N3C(c4ccsc4)=Cc4ccccc4C3CC(C)=O)cc2)cc(OC)c1OC (stereo not given) | 0.0 | ? | / | / | / | ?
O=c1[nH]c(-c2ccccc2)c(-c2ccccc2)nc1[N+](=O)[O-] | 7.4 | -29.7% | / | -18.2 | 11.7% | ?
COc1ccc(C(=O)N(CCc2ccccc2)Cc2ccccc2)c(OC)n1 | -64.2* | ? | / | -10.2 | ? | ?
CCC(=O)N1CCCc2cc(S(=O)(=O)N3CCC(C(=O)NC4CCCCC4)CC3)ccc21 | / | -19.6% | 1.1% | / | / | -2.6%
COc1ccc(-c2c(C)nn3c(N)c(-c4ccccc4)cnc23)cc1OC | ? | 6.51µM* | / | -17.2 | -15.6% | 5.8µM*
O=NCc1ccc([N+](=O)[O-])o1 | / | / | 2.1% | / | / | /
CC1=C(C(=O)Nc2ccc(C)cc2C)C(c2sccc2C)n2ncnc2N1 (stereo not given) | / | -6.1% | 5.3% | / | / | -7.2%
CC1(C)CC2CC(C)(CN2S(=O)(=O)c2ccccc2[N+](=O)[O-])C1 (stereo not given) | -4.5 | 20.6µM* | 0.6% | -13.5 | ? | 20.6µM*
